The values below come from PubChem BioAssay (Tox21).

Assay [1] in a line: Nuclear factor erythroid 2-related factor 2/antioxidant responsive element (Nrf2/ARE) small molecule agonists: qHTS cell viability counter screen in human keratinocytes (AID 1919968; active = well fitted curve in the direction sought with a large enough effect in the repeat runs; an effect the other way counts as inactive or inconclusive; also: nearly all actives have a fitted effect of over 55% in size; also: potency is read from the fitted curve at half-maximal effect). An outline of the steps:
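Cells of the KeratinoSens line were plated at 1,500 per well and left for 5 h before compound transfer from DMSO stocks. After a 23 h incubation (37 C, 5% CO2), CellTiter-Fluor was added. Signal was taken as fluorescence intensity 1 h later.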
(In general: Quantitative high-throughput screening tests each substance at several concentrations.)

The nature of assay [2]: Nuclear factor erythroid 2-related factor 2/antioxidant responsive element (Nrf2/ARE) small molecule agonists: luciferase reporter gene qHTS assay in human keratinocytes (AID 1919969). Also: nearly all actives have a fitted effect of over 35% in size. Also: potency is read from the fitted curve at half-maximal effect. For orientation: Reporter assays use an easily measured gene product as a stand-in for the process of interest.
The target of assay [3] is Gonadotropin-releasing hormone receptor (Homo sapiens) (UniProt P30968). Put plainly: Human gonadotropin-releasing hormone receptor (GnRHR) small molecule agonists, calcium flux assay in GnRHR-HEK293 cells (AID 1920063). Also: nearly all actives have a fitted effect of over 35% in size. Put shortly: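 Compounds dissolved in DMSO are pin-transferred onto dye-loaded GnRHR-HEK293 cells, which were seeded 18 h before at 37 C/5% CO2. Calcium signal is read as fluorescence intensity at 1 s intervals for 3 min.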
(In general: A change in cytosolic calcium serves as a functional read-out for many receptors and channels.)

For assay [4], the target named is KiSS-1 receptor (Homo sapiens) (UniProt Q969F8). Kind of assay: Human kisspeptin (KISS1R) small molecule agonists, calcium flux assay in KISS1R-HEK293 cells (AID 1920064; active = well fitted curve in the direction sought with a large enough effect in the repeat runs; an effect the other way counts as inactive or inconclusive). An outline of the steps: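 Cell line: HEK293, stable human KISS1R. Dye loading 1 h at 37 C after 18 h culture. Read: kinetic fluorescence, 480/540 nm, 3 min at 1 s intervals.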
The nature of assay [5]: G protein-coupled receptor (GPCR) small molecule agonists, calcium flux assay: HEK293 wild type cell line counter screen (AID 1920065). Put shortly:
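Tox21 10K compounds, 15 concentrations each in triplicate, pin-transferred in DMSO onto dye-loaded cells; kinetic read at 480/540 nm for 3 min, 1 s intervals.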

Assay [6] in a line: p53 small molecule agonists, cell-based qHTS assay with rat liver microsomes (AID 1963578). Put shortly:
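p53RE-bla cells, 4,000/well, pre-incubated 5 h, then given compounds plus rat liver microsomes (0.5 mg/mL final) and NADPH (0.5 mg/mL final). Incubation 16 h at 37 C; beta-lactamase reporter read by LiveBLAzer fluorescence after 2 h at room temperature.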

The nature of assay [7]: p53 small molecule agonists, cell-based qHTS assay with human liver microsomes: qHTS cell viability counter screen (AID 1963579). Also: nearly all actives have a fitted effect of over 45% in size. Put shortly:
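p53RE-bla cells, 4,000/well, dosed 5 hours after plating, with human liver microsomes (0.5 mg/mL final) plus NADPH (0.5 mg/mL final), 16 hours at 37 C. Viability read as CellTiter-Glo luminescence after 30 min at room temperature.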

The nature of assay [8]: p53 small molecule agonists, cell-based qHTS assay with rat liver microsomes: qHTS cell viability counter screen (AID 1963580). Also: nearly all actives have a fitted effect of over 45% in size. Also: potency is read from the fitted curve at half-maximal effect. An outline of the steps: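 After the beta-lactamase ratio was read, CellTiter-Glo was added to the same wells and luminescence measured at 30 min; cells had been treated 16 h at 37 C with compounds, rat liver microsomes and NADPH (0.5 mg/mL final each).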

Assay [9] in a line: p53 small molecule agonists, cell-based qHTS assay: qHTS cell viability counter screen (AID 1963581). Also: nearly all actives have a fitted effect of over 45% in size. An outline of the steps:
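ATP content measured by luminescence in HCT-116 p53RE-bla cells treated 16 h at 37 C, same wells as the reporter screen.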

The target in assay [10] is 5-hydroxytryptamine receptor 2A (Homo sapiens) (UniProt P28223). Put plainly: 5-hydroxytryptamine receptor 2A (HTR2A) small molecule agonists, cell-based qHTS assay (AID 1963587). Also: nearly all actives have a fitted effect of over 30% in size. Put shortly: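 CHO cells stably expressing human HTR2A, plated 18 h, loaded with calcium dye 1 h at 37 C. Agonist mode: compounds added and intracellular calcium fluorescence recorded kinetically for 2 min at 1 sec intervals.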

The target of assay [11] is Muscarinic acetylcholine receptor M1 (Homo sapiens) (UniProt P11229). Kind of assay: Cholinergic receptor muscarinic 1 (CHRM1) small molecule antagonists, cell-based qHTS assay (AID 1963588). Also: nearly all actives have a fitted effect of over 40% in size. Also: potency is read from the fitted curve at half-maximal effect. An outline of the steps: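 Compounds were tested at 15 concentrations in three independent runs. Dye-loaded CHRM1-CHO cells were exposed 5 min at room temperature before stimulation by acetylcholine added at 50nM. Intracellular calcium was read kinetically on FDSS for 3 min.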

Assay [12] shares this target. Put plainly: Cholinergic receptor muscarinic 1 (CHRM1) small molecule agonists, cell-based qHTS assay (AID 1963589). Also: nearly all actives have a fitted effect of over 35% in size. Also: potency is read from the fitted curve at half-maximal effect. Put shortly: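 Homogeneous fluorescence calcium flux, agonist mode. Human M1-expressing CHO cells; compound dosed at 15 concentrations, three independent runs; signal sampled every 1 sec.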
Assay [13] is described as follows: cAMP Responsive Elements (CRE) small molecule antagonists, cell-based qHTS assay (AID 1963591; active = well fitted inhibition curve with a large enough effect in the signal ratio in the repeat runs, not every such curve was filed as active; the % refers to the signal ratio). Put shortly:
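First, CRE-bla HEK293T cells settled 18 h at 37 C. Next, compound and 0.25 uM final NKH477 were applied for 3 h. Last, LiveBLAzer B/G substrate was loaded for 2 h at room temperature.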

The target of assay [14] is Beta-2 adrenergic receptor (Homo sapiens) (UniProt P07550). Kind of assay: Adrenergic beta2 receptor (ADRB2) small molecule antagonists, cell-based qHTS assay (AID 1963592). Also: series mostly up to about 92 µM; nearly all actives have a fitted effect of over 50% in size. An outline of the steps: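 Assay format: CHO-ADRB2 cells, 18-20hr seeding at 37C/5% CO2, then compound plus 1nM isoproterenol agonist mix for 0.5hr RT. Homogeneous time-resolved fluorescence cAMP detection after 1hr, expressed as 665/615 nm ratio.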

The nature of assay [15]: p53 small molecule agonists, cell-based qHTS assay (AID 1963582; active = well fitted activation curve with a large enough effect in the signal ratio in the repeat runs, not every such curve was filed as active; the % refers to the signal ratio). An outline of the steps: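 16 h compound exposure (37 C) of p53 response element–bla cells, preceded by 5 h recovery at 37 C/5% CO2; read-out via LiveBLAzer B/G FRET substrate, 2 h RT, fluorescence intensity.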
Assay [16] has as its target 5-hydroxytryptamine receptor 2A (Homo sapiens) (UniProt P28223). Put plainly: 5-hydroxytryptamine receptor 2A (HTR2A) small molecule antagonists, cell-based qHTS assay (AID 1963586). Also: nearly all actives have a fitted effect of over 45% in size. An outline of the steps: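 CHO cells stably expressing human HTR2A were plated for 18 h at 37 C, then loaded with calcium dye for 1 h. Compounds were preincubated 5 min at room temperature before DOI (4 nM solution) was added. Kinetic fluorescence was read for 3 min.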

Assay [17] can be described thus: cAMP Responsive Elements (CRE) small molecule agonists, cell-based qHTS assay (AID 1963590). An outline of the steps:
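HEK 293T cells stably bearing CRE-bla were plated at 2,000 cells per well and rested 18 h. Compounds, positive controls or DMSO were added for 3 h at 37 C. LiveBLAzer B/G substrate was then loaded for 2 h at room temperature.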

Assay [18] deals with D(2) dopamine receptor (Homo sapiens) (UniProt P14416). Kind of assay: Dopamine D2 receptor (DRD2) small molecule agonists, cell-based qHTS assay (AID 1963594). Also: nearly all actives have a fitted effect of over 35% in size. An outline of the steps:
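HEK293 cells stably expressing human DRD2, pre-treated with PDE inhibitor Ro20-1724 (0.1 mM final) and compound 10 min at room temperature, then stimulated with NKH477 (200nM […]) for 30 min. cAMP read by HTRF (665/620 nm).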

For assay [19] the target is unchanged. Kind of assay: Dopamine D2 receptor (DRD2) small molecule antagonists, cell-based qHTS assay (AID 1963595; active = well fitted inhibition curve with a large enough effect in the signal ratio in the repeat runs, with a control signal flat; the % refers to the signal ratio). Put shortly: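 Stable D2 receptor HEK293 line, 24 h after seeding. Compound preincubated 10 min, then quinpirole (12 nM) with forskolin analogue NKH477 (200 nM), 30 min, room temperature. Detection by time-resolved FRET of cAMP.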
Assay [20] concerns the target Beta-2 adrenergic receptor (Homo sapiens) (UniProt P07550). Kind of assay: Adrenergic beta2 receptor (ADRB2) small molecule agonists, cell-based qHTS assay (AID 1963593).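 Also: CHO cells stably overexpressing human ADRB2.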 Put shortly:
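CHO cells stably over-expressing ADRB2 were plated overnight at 37C, then dosed with compounds plus a stimulation mix containing 100uM IBMX and 25uM Ro-20-1724 for 0.5hr at room temperature. cAMP was measured by HTRF competition, 1hr.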

Each structure is given as a SMILES string. Records with an inconclusive call do not appear. Activity calls are given as the source filed them. Unless noted, calls follow the shape of the full dose curve.

Sequence of 5-hydroxytryptamine receptor 2A (Homo sapiens) (P28223 whole entry, looked up): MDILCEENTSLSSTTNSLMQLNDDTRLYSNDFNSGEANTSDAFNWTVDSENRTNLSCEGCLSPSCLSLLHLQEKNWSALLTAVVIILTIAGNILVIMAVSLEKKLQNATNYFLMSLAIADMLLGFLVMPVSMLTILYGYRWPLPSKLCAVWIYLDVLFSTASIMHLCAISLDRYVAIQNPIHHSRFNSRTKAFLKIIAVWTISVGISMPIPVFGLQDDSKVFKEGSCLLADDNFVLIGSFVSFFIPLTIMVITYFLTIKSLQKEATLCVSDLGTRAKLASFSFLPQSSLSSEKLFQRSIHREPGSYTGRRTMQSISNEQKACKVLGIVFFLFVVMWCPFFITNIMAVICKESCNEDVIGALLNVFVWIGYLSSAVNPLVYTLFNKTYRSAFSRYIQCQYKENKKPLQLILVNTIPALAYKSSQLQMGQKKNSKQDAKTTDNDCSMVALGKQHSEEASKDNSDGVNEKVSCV
Sequence of KiSS-1 receptor (Homo sapiens) (Q969F8 whole entry, looked up): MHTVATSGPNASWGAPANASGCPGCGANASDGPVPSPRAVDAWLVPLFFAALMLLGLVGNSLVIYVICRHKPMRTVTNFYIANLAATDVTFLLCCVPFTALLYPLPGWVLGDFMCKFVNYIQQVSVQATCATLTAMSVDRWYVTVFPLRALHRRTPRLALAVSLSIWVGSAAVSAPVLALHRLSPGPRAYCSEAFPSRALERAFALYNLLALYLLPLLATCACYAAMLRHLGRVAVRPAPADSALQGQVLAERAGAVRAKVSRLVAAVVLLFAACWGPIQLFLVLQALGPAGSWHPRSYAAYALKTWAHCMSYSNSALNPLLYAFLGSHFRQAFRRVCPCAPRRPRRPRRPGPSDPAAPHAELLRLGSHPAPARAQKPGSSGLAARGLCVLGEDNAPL
Sequence of Gonadotropin-releasing hormone receptor (Homo sapiens) (P30968 whole entry, looked up): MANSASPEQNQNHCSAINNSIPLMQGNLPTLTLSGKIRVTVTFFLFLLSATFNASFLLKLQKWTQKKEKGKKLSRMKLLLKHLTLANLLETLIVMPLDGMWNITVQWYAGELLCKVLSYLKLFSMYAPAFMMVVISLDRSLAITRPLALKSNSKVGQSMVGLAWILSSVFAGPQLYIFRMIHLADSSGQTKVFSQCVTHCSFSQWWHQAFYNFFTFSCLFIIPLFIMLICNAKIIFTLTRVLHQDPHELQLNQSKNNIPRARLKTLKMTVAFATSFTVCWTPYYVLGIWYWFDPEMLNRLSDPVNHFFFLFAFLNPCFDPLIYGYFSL
Sequence of D(2) dopamine receptor (Homo sapiens) (P14416 whole entry, looked up): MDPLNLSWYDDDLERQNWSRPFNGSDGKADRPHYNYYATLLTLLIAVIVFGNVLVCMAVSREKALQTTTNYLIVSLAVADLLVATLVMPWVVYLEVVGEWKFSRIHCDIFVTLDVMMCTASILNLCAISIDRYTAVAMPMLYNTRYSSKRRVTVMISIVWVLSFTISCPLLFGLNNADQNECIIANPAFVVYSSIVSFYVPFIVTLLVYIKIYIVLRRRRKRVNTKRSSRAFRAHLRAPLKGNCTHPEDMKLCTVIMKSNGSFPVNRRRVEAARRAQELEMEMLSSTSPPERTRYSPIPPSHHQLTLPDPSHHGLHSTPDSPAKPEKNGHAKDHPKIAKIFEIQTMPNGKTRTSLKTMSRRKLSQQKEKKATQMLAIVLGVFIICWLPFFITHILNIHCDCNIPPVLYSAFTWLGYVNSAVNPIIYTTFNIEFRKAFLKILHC
Sequence of Muscarinic acetylcholine receptor M1 (Homo sapiens) (P11229 whole entry, looked up): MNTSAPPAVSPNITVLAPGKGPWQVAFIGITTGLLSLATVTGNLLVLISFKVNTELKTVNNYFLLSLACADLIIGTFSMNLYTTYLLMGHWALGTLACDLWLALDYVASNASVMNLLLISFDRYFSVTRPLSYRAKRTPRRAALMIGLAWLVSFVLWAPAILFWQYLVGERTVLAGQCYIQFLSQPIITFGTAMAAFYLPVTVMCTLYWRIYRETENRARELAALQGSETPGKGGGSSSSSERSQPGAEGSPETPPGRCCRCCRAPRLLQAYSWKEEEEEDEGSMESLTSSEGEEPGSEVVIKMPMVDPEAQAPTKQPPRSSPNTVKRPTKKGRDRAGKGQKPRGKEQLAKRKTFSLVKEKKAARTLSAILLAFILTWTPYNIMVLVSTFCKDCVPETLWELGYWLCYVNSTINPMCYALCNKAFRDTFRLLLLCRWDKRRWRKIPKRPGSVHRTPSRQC
Sequence of Beta-2 adrenergic receptor (Homo sapiens) (P07550 whole entry, looked up): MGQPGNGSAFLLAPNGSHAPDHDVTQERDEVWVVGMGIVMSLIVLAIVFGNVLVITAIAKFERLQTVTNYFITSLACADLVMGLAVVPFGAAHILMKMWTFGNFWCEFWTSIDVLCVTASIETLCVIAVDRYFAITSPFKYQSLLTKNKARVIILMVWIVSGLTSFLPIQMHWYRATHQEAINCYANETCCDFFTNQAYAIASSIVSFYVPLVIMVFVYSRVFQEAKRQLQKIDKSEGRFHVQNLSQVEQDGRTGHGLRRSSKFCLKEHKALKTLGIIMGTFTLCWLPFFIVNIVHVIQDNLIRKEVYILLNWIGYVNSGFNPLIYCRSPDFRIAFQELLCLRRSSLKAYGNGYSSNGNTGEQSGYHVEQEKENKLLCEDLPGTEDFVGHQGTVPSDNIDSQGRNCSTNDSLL

For `O=[N+]([O-])c1c(Cl)c(Cl)cc(Cl)c1Cl`, the Potency was 43.3 µM (active) in assay [1]; 9.69 µM (active) in assay [2]; 36.3 µM (active) in [8]; 11.2 µM (active) in assay [11]; 3.47 µM (active) in assay [12]. Also, the Potency result in assay [3], in assay [4], in [5], in [6], in assay [7] and in assay [9] was “inactive” in each case. Moreover, the Potency entry in assay [10], in assay [13] and in assay [14] was “inactive” throughout.
As for `CC(C)CBr`, the Potency result in assay [1], in assay [2], in assay [3], in assay [4], in assay [5] and in [6] was “inactive” each time. Further, the Potency result in assay [7], in assay [8], in assay [9], in assay [15], in assay [16] and in assay [10] was “inactive” each time. Also, the Potency entry in assay [11], in assay [12], in assay [17], in assay [13], in assay [14] and in assay [18] was “inactive” throughout. For the same molecule, the Potency entry in assay [19] is “inactive”.
On to `CN1C2CCC(C)(C)C1CC(OC(=O)C(O)(c1cccs1)c1cccs1)C2` (stereo not given), for which the Potency entry in [1], in [2], in [3], in [4], in assay [5] and in [6] was “inactive” each time. Besides, the Potency entry in assay [7], in [8], in assay [9], in [15], in assay [16] and in assay [10] was “inactive” in each case. Further, the Potency result in [17], in assay [13], in [14], in assay [18] and in [19] was “inactive” in each case.
Take `S=C=Nc1cccc2ccccc12`: the Potency was 27 µM (active) in assay [1] and 15.2 µM (active) in assay [2]. In addition, the Potency result in assay [3], in assay [4], in assay [5], in [7], in assay [8] and in [15] was “inactive” each time. Besides, the Potency result in [17], in assay [14], in assay [18] and in [19] was “inactive” throughout.
For `O=C(NC(=O)c1cc(F)c(F)cc1Cl)Nc1cc(F)ccc1N1CCC(C(=O)O)CC1`, the Potency result in [1], in assay [2], in assay [3], in assay [4], in [5] and in assay [6] was “inactive” in each case. The Potency entry in [7], in [8], in [9], in [16], in [10] and in assay [11] was “inactive” throughout. In addition, the Potency entry in assay [12], in [14], in [20], in assay [18] and in assay [19] was “inactive” in each case.
Regarding `II`, the Potency entry in assay [1], in assay [2], in assay [3], in assay [4], in assay [5] and in assay [6] was “inactive” in each case. Moreover, the Potency result in assay [7], in assay [8], in assay [9], in [15], in assay [16] and in assay [12] was “inactive” each time. Besides, the Potency result in assay [17], in assay [13], in [14], in assay [20] and in assay [18] was “inactive” in each case.
Regarding `CC(C)(C)c1ccc(CSc2cnn(C(C)(C)C)c(=O)c2Cl)cc1`, the Potency result in assay [1], in assay [2], in assay [3], in assay [4], in [5] and in assay [8] was “inactive” throughout. Also, the Potency entry in [9], in assay [16], in [11], in [12], in assay [14] and in assay [20] was “inactive” in each case. The Potency result in assay [19] was “inactive”.
For `CCOC(C(=O)OCCN(C)C)(c1ccccc1)c1ccccc1`, the Potency entry in [1], in [2], in assay [3], in [4], in assay [5] and in [6] was “inactive” in each case. Also, the Potency entry in [7], in [8], in assay [9], in assay [15], in assay [10] and in assay [12] was “inactive” each time. Moreover, the Potency result in [17], in assay [13] and in assay [14] was “inactive” in each case. Besides, in assay [11], the Potency was 2.31 µM (active).
